Most compounds without a hit are left out; they make up all but 4.8% or so of the library.
SUMO Mot1 rescue: inhibitors of SUMOylation pathway: yeast Mot1-301 growth rescue. S. cerevisiae Mot1-301 growth rescue, ATP luminescence, 38.5C; percent above DMSO median, 100 means doubled. growth rescue, % at 18.8 µM. 320,000 tested, 1% active. AID 2716;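 active means every valid replicate shows activation above 250% relative to neutral control wells; inactive means the rest, any valid replicate at or below 250%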;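 further: OY570 slx delta 5 strain wells were the positive control but not used for scaling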
AI-2 QS mod: modulates the Vibrio harveyi AI-2 quorum sensing system | Vibrio harveyi JMH597 AI-2 luminescence/OD600 ratio, 9 h; hits give low values; strain lacks LuxN and CqsS sensors; 0 = neutral-control median | activity change, % at 7.5 µM | 300,000 tested, 0.4% active | AID 2094; in the data active means activity change below about -75%, passing the limit was not always enough;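 further: luminescence divided by OD600 gain over 9 h not by final OD600 alone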
ALR inh: blocks human ALR sulfhydryl oxidase activity; inhibition, % (concentration not given with the values); P55789; 290,000 tested, 3.8% active; purified ALR, DTT oxidation, H2O2 HRP-luminol luminescence; AID 485317;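 active means mean replicate inhibition above about 79%, with every replicate also reaching it, limit read from the data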
Target sequence (P55789 whole entry, looked up): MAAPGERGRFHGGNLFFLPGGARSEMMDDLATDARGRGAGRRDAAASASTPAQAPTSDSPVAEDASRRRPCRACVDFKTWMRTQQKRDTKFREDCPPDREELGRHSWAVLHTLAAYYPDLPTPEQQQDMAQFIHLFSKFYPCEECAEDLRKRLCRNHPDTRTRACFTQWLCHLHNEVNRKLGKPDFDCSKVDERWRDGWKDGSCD
HIF act: HIF pathway transcriptional activation; U2OS HRE-luciferase reporter, luminescence; normalized: DMSO 0%, desferrioxamine 100%; activation, % at 7.5 µM (by protocol); 300,000 tested, 0.32% active;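 active means mean activation of at least 10% of the iron chelator positive control signal, with at least half of replicates also reaching 10%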
* hit, by the source's call; i = inactive; x = not tested or not shown.

SMILES	SUMO Mot1 rescue	AI-2 QS mod	ALR inh	HIF act
CS(=O)(=O)c1ccc2nc(NC(=O)C3CC3)sc2c1	161.5	39.5	-3.4	15.3*
O=C(O)CCc1ccc(-c2ccc(F)cc2)n1NC(=O)c1ccco1	4.4	19.0	12.1	0.3
Nc1ccccc1SCc1cn2cccnc2n1	7.5	15.4	97.7*	x
N#C/C(=N/O)c1nc(-c2ccc(F)cc2)cs1	8.1	-49.4	98.0*	-0.1
O=C1c2ccccc2C(=O)N1CCSc1nc2ccccc2c(=O)n1CCCN1CCOCC1	-32.9	9.6	-18.0	-0.2
CN1C(=O)/C(=C\c2ccc(OC(=O)c3ccco3)cc2)SC1=S	0.5	30.2	1.2	0.0
Cc1ccc(NC(=O)CSc2nnc(CCC(=O)O)c(=O)[nH]2)cc1	x	21.2	98.4*	-1.4
O=S(=O)(c1cccc(-c2cn3cc(Cl)ccc3n2)c1)N1CCOCC1	-1.6	10.4	32.5	-0.3
CC[C@@H]1CC=C[C@H]2[C@H]1C(=O)N(Cc1ccccc1)[C@H]2c1ccoc1	679.4*	10.2	x	0.4
O=C(Cc1ccc(Br)cc1)N1CCN(C(=O)c2ccco2)CC1	7.6	17.4	0.6	0.1
CCCC(=O)Nc1cc(S(=O)(=O)N(CC)CC)ccc1Cl	-7.2	12.9	98.0*	-1.1
Cc1ccccc1N1C(=O)CC(Nc2ccc3c(c2)OCO3)C1=O (stereo unspecified)	4.0	27.5	94.9*	-0.1
O=C(CN1CCN(c2ccc(O)cc2)CC1)Nc1cc(S(=O)(=O)N2CCCCC2)ccc1Cl	-22.7	7.3	45.1	-0.6
CC(N=C(NS(=O)(=O)c1ccc(Cl)cc1)c1ccccc1)C(=O)O (stereo unspecified)	-3.5	9.6	-41.3	-0.5
N#Cc1ccccc1NC(=S)NC(=O)c1cccnc1	6.7	25.2	95.3*	-1.6
COc1cccc(N2CCN(Cc3ccco3)CC2)c1	i	17.4	86.8*	-27.4
COc1cc(/C=N/NC(=O)c2cc[n+]([O-])cc2)ccc1O	-1.3	3.4	99.1*	-0.3
COc1ccc(N)cc1NC(=O)CN1CCCC1	-5.5	2.5	96.9*	-0.4
O=C(Nc1ccccc1Br)c1cc(=O)c2ccccc2o1	80.8	14.6	x	1.7
Cc1ccc(S(=O)(=O)Nc2ccc(O)c3ccccc23)c(C)c1	192.6	-1.5	95.0*	-18.0
O=C1CCC/C(=N/NC(=O)c2ccc(NS(=O)(=O)c3cccs3)cc2)C1	-1.1	21.0	81.6*	-0.3
CN(C)S(=O)(=O)c1cccc(-c2cn3cc(Cl)ccc3n2)c1	-1.3	18.4	98.4*	x
O=C(CN(Cc1ccco1)C(=O)CCC(=O)Nc1ccccn1)NCc1ccccc1	14.9	7.3	-3.0	-0.1
CCOc1cc(/C=N/NC(=O)c2cccnc2)ccc1OCc1ccc(C(=O)OC)o1	-15.8	25.6	-4.1	13.6*
COc1ccccc1NC(=O)CSc1sc2c(O)cc(=O)[nH]c2c1C#N	-18.2	16.3	94.5*	-0.3
SMILES	SUMO Mot1 rescue	AI-2 QS mod	ALR inh	HIF act
O=C(O)c1ccc2c(=O)n3c(nc2c1)/C(=C/c1cccc(Cl)c1Cl)CCCC3	384.8	11.0	97.0*	-0.7
CC(C)(C)C(=O)Nc1ccc(C(=O)COC(=O)c2ccccn2)cc1	-18.0	x	-5.7	x
Cc1cc(C(=O)NNc2c(Cl)cccc2Cl)no1	-5.7	-0.1	16.3	0.3
Cc1cccc(CSC(=N)N)c1	8.7	1.2	38.6	-0.3
COC(=O)c1ccccc1NC(=O)c1sc(=S)n(C)c1N	-25.2	x	42.5	0.1
CCOc1ccc(NC(=O)C2CCCN(S(=O)(=O)c3c(C)n[nH]c3C)C2)cc1 (stereo unspecified)	126.1	28.2	0.7	0.1
CC(=O)Nc1ccc(SC[C@H](Cc2ccccc2)N2CC[C@@H](C(C)(C)C)CCC2=O)cc1	-11.9	x	98.7*	x
Cc1ccccc1-c1nc(CS(=O)(=O)CC(=O)NCCCN2CCCC2)c(C)o1	64.1	4.6	-22.1	-0.1
NC(=O)c1c(NC(=O)c2ccc([N+](=O)[O-])o2)sc2c1CCCC2	-4.7	27.1	-9.0	3.5
COc1ccccc1C(=O)NCCC(=O)Nc1ccc(S(=O)(=O)N2CCC(C)CC2)cc1	192.3	x	-0.3	x
O=c1cc(CN2CCN(c3ccc(O)cc3)CC2)nc2scc(-c3ccccc3)n12	x	14.5	93.5*	1.1
Cc1c(NC(=S)/C=C2\N(C)c3ccccc3C2(C)C)c(=O)n(-c2ccccc2)n1C	8.3	6.5	95.4*	0.4
Cc1nc2ccccc2cc1OCc1ccc(Cl)cc1	12.0	-54.9	-2.3	2.6
CCOc1ccc(-c2nc(CSCC(=O)NCCN3CCOCC3)c(C)o2)cc1	-3.6	3.5	99.2*	0.1
CN(C)S(=O)(=O)c1ccc2c(c1)Cc1cc(S(=O)(=O)N(C)C)ccc1-2	12.3	16.7	-3.8	-0.3
CC(=O)Nc1ccc(SC(C)C(=O)NC(N)=O)cc1 (stereo unspecified)	189.9	13.7	99.2*	0.7
Nc1ccc2nc(NC(=O)C3CCCCC3)sc2c1	164.7	12.8	98.8*	4.6
Nc1nc(CCl)nc(N(c2ccccc2)c2ccccc2)n1	-7.0	26.1	9.5	1.2
c1cncc(CNCc2ccco2)c1	5.1	19.4	7.2	-1.9
COc1ccc(N(Cc2ccccc2)S(=O)(=O)c2cc(C(=O)O)ccc2Cl)cc1	-15.1	11.8	5.1	0.8
CCOc1ccc(C2NC(=O)C(C#N)=C(S)N2c2ccc(OC)cc2)cc1OC (stereo unspecified)	4.8	33.9	97.1*	0.2
CCc1ccccc1-n1nnnc1SCC(=O)Nc1ccc(N2CCN(C)CC2)cc1	-11.5	0.6	-14.2	-0.1
COc1ccc(C(=O)N2CCN(c3nnnn3-c3ccccc3)CC2)cc1OC	-9.6	12.4	-1.4	-0.2
CCOCc1c(C(=O)NCC(c2ccco2)N2CCCC2)oc2ccccc12 (stereo unspecified)	9.0	x	1.5	x
O=C(CSc1nnc(Cn2cnc3ccccc32)o1)Nc1cccc2ccccc12	-10.6	1.1	99.3*	-0.2
SMILES	SUMO Mot1 rescue	AI-2 QS mod	ALR inh	HIF act
N#Cc1cnn(-c2ccccc2)c1NC(=O)CN1CCN(c2ccccc2)CC1	36.4	16.8	96.5*	0.2
CC(=O)Nc1ccc(C(=O)N/N=C/c2ccccc2OCc2ccccc2)cc1	11.7	24.7	-12.3	1.7
O=C1NC(=O)/C(=C\c2ccsc2)N1	-2.9	9.7	-4.1	-0.1
COc1ccc(NCc2nc3ccccc3n2C)cc1	-8.6	24.5	98.0*	0.3
NCCNC[C@@H]1COC2(CCCCCCCCCCC2)O1	35.2	11.2	1.9	-0.2
COc1ccc(-c2nc(CS(=O)CC(=O)NCc3ccc(C)cc3)c(C)o2)cc1OC (stereo unspecified)	-2.1	44.3	98.8*	0.4
O=C(NCCCn1ccnc1)c1ccc(COc2ccccc2)o1	41.2	10.5	-0.6	-0.1
O=c1cc(CN2CCOCC2)c2ccc(O)c(O)c2o1	-10.3	12.4	99.3*	-0.1

Source: PubChem BioAssay (Broad Institute)
